Assay results from the supplement of paper PMC10338343.
± gives the standard deviation. The full ranking holds about 8,200 sequences; the median of “pre-steady-state target cleavage rate” is about 0.024, and the highest 2% start at about 1.3. This excerpt belongs to a sample that is enriched for the highest values.

Tested on: MIWI (PIWIL1) piRISC loaded with L1MC piRNA (30 nt)
Assay: pre-steady-state target cleavage rate (min^-1); MIWI and MILI are mouse PIWI proteins and EfPiwi is from a freshwater sponge; tags in brackets are library labels; higher = faster piRNA-guided slicing of the target
Settings: guide: L1MC piRNA 5'p-UAACUAAAUACUAUGCAAGCUGUAGGUCCU
Experimental: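 Cleave-'n-Seq: a library of target RNAs (target site embedded in constant flanks, ACAGCATTCCGCGTTAGTGATATCCG... 5' flank; DNA-blocked outside the site) at 0.1 nM was incubated with 1 nM active mouse MILI or MIWI piRISC (synthetic 5'-monophosphorylated piRNA guide) with or without 500 nM mouse GTSF1 at 33 °C for 1 min to 16 h. Uncleaved targets were sequenced and normalised to non-target controls, and the pooled three trials were fitted to a burst-and-steady-state model to give the pre-steady-state cleavage rate (min^-1; k3 is constrained to at most 1e-4). Sequence is the target site only; target names encode pairing extent (gX:gY) and contiguous / 1-mismatch / 2-mismatch / bulge geometry. Fits with R² ≤ 0 are excluded.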

[1] = auxiliary factor: 500 nM mouse GTSF1
[2] = auxiliary factor: none (no GTSF1)

Row | Sequence | pre-steady-state target cleavage rate [1] | pre-steady-state target cleavage rate [2]
1 | AGGACCUACUGCUUGCAUUGUAUUUAGUUA | 0.892 ± 0.03 | 0.0384 ± 0.008
2 | UCGACCUACUCGUUGCAUAGUAUUUACAAA | 0.165 ± 0.025 | 
3 | UGGACCAACAGCUUGCUUAGUAUUUAGUUA | 1.64 ± 0.092 | 0.0497 ± 0.01
4 | AGGACCUACAGCUUGGAUAGUAUUAAGUUA | 0.722 ± 0.072 | 0.0226 ± 0.004
5 | AGGACCUACAGCUUACAUAGUAUUUAGUUA | 1.28 ± 0.064 | 0.0655 ± 0.011
6 | UCCUGGAUGUGCUUGCAUAGUAUUCUAGUUA | 0.211 ± 0.037 | 0.0155 ± 0.0049
7 | UCGACCUCCAGCUUGCAUAGUAUUUAGUUA | 1.17 ± 0.06 | 0.0635 ± 0.0099
8 | UCCUGGAUGUCCUUGCUAUGUAUUUAGUAA | 0.00637 ± 0.0038 | 
9 | AGGACCUACAGCUAGGAUAGUAUUUAGUUA | 1.09 ± 0.06 | 0.0102 ± 0.0018
10 | UCCUGCUACAGCUAGGAUAGUAUUUAGUUA | 1.15 ± 0.12 | 0.006 ± 0.0018
11 | AGGACCUUGUGCUUGCAUAGUAUUUAGUUA | 0.869 ± 0.046 | 0.0654 ± 0.012
12 | UCCACCUACAGCUUGCAUAGUAUUAAGAAA | 0.351 ± 0.054 | 
13 | AGGACCGUACAGCUUGCAUAGUAUUUAGUUA | 1.16 ± 0.061 | 0.0943 ± 0.019
14 | UCCUCCUAACAGCUUGCAUAGUAUUUAGUUA | 0.591 ± 0.025 | 0.0508 ± 0.0092
15 | UCCUGGAUCACGUUGCAUAGUAUUUAGUAA | 0.0198 ± 0.0044 | 
16 | UCCUGGAUGUCGUGCAUAGUAUUUAGUUA | 0.031 ± 0.0083 | 0.00348 ± 0.0032
17 | AGGUCCUACAGCUUGCAUAGUAUUUAGUUA | 1.43 ± 0.054 | 0.111 ± 0.019
18 | UCCUGCUUGAGCUUGCAUAGUAUUUAGUAA | 0.491 ± 0.051 | 0.0206 ± 0.004
19 | UCCUGGAUCAGCUUGCAUACUAUUUUCAAA | 0.00597 ± 0.0043 | 
20 | AGGACCUACAGCUUGCUUAGUAUUUAGUUA | 1.43 ± 0.071 | 0.066 ± 0.015
21 | UCCACCUACAGCAUGCAUAGUAUUUAGAUA | 0.423 ± 0.045 | 0.00605 ± 0.0027

Row | Sequence | pre-steady-state target cleavage rate [1] | pre-steady-state target cleavage rate [2]
22 | UCCUGGAACACCUUGCUUAGUAUUUAGUUA | 0.239 ± 0.032 | 0.00546 ± 0.0019
23 | UGCACCUACAGGUUGCAUAGUAUUUAGUUA | 0.859 ± 0.15 | 0.0244 ± 0.0052
24 | UCCUGCUUGUGCUUGCAUAGUAUUUACAAA | 0.0637 ± 0.014 | 0.00366 ± 0.0024
25 | AGGACCUACAGCUAGCAUAGUAUUUAGAAA | 0.571 ± 0.066 | 0.00411 ± 0.0025
26 | UCCUGCUACAGCUUGCAUUAGUAUUUAGUUA | 0.0188 ± 0.0083 | 
27 | UCGACCUACAGCUUGCAGAGUAUUUAGUUA | 1.05 ± 0.066 | 0.0315 ± 0.0073
28 | UCGGCCUACAGCUUGCAUAGUAUUUAGUUA | 1.21 ± 0.05 | 0.0767 ± 0.015
29 | UGGACGAUCAGCUUGCAUAGUAUUUAGUAA | 0.953 ± 0.064 | 0.0656 ± 0.013
30 | UGGACCUUCAGCUUGGAUAGUAUUUAGUUA | 1.59 ± 0.068 | 0.0597 ± 0.011
31 | UCCUGCUACAGCAUGCAUAGUAAUUAGUUA | 0.73 ± 0.077 | 0.00723 ± 0.0026
32 | UGGACGUACAGCUUGCAUAGUAUUAAGUUA | 0.721 ± 0.069 | 0.0383 ± 0.0073
33 | UCGUGCUACAGCUUGCAUAGUAUUUAGUUA | 1.38 ± 0.059 | 0.0704 ± 0.012
34 | UCCUGGAUGUCGUAGCAUAGUAUUUAGUUA | 0.0153 ± 0.005 | 
35 | UCCUCCAACAGCAUGCAUAGUAUUUAGUUA | 1.11 ± 0.051 | 0.0217 ± 0.0039
36 | UCCUGGAACAGCUUGCAUACAAUUUAGUUA | 0.0117 ± 0.0047 | 
37 | UGGACCUACAGCUUAGCAUAGUAUUUAGUUA | 1.45 ± 0.08 | 0.0281 ± 0.0051
38 | AGGUCCUACAGCUUGCAUAGUAUUUAGAAA | 0.285 ± 0.045 | 0.0132 ± 0.0048
39 | UGGAGCUACAGCUUGGAUAGUAUUUAGUUA | 1.11 ± 0.083 | 0.0533 ± 0.0083
40 | UCCUCCUACAGCUUGCAUAGUAUAUUGUUA | 0.368 ± 0.033 | 0.0145 ± 0.0039
41 | UGGCACCUACAGCUUGCAUAGUAUUUAGUUA | 2.2 ± 0.89 | 
42 | UCCUGCUACGAGCUUGCAUAGUAUUUAGUUA | 0.717 ± 0.073 | 0.0315 ± 0.0066

Row | Sequence | pre-steady-state target cleavage rate [1] | pre-steady-state target cleavage rate [2]
43 | AGCACCUACAGCUUGCAUAGUAUUUACUUA | 1.4 ± 0.24 | 
44 | GGGACCUACAGCUUGCAUAGUAUUUAGUUA | 1.32 ± 0.097 | 0.113 ± 0.025
45 | UCCUCCUACAGCUUGCAUAGUAUCUUAGUUA | 0.96 ± 0.045 | 0.016 ± 0.0044
46 | UCCACCUACUGCUUGCAUACUAUUUAGUUA | 0.297 ± 0.026 | 0.0231 ± 0.0039
47 | AGGUCCUACAGCUUGCUUAGUAUUUAGUUA | 1.54 ± 0.069 | 0.0542 ± 0.011
48 | UCCUCCAACAGCUUGCAUAGUAUUUACUUA | 0.267 ± 0.026 | 0.0243 ± 0.0038
49 | UCGCCUACAGCUUGCAUAGUAUUUAGUUA | 1.5 ± 0.066 | 0.0743 ± 0.014
50 | UGGACCUACAGGAUGCAUAGUAUUUACAAA | 0.216 ± 0.039 | 
51 | UCGACCUACAGCUUGCAAGUAUUUAGUUA | 0.427 ± 0.038 | 0.00682 ± 0.0023
52 | AGGACCAACAGCUUGCAUAGUAUUUAGAUA | 0.509 ± 0.045 | 0.0557 ± 0.011
53 | UCCUGGAACAGCUUGCAUAGUUUUUUGUUA | 0.197 ± 0.025 | 0.0238 ± 0.0057
54 | UCGACCUACAACUUGCAUAGUAUUUAGUUA | 1.33 ± 0.041 | 0.0746 ± 0.015
55 | UCCACCAACAGCUUCCAUAGUAUUUAGUUA | 0.0426 ± 0.015 | 0.00399 ± 0.0017
56 | UCGAGCUACAGCUUGCAUAGUAUUUAGAUA | 0.443 ± 0.041 | 0.0206 ± 0.0046
57 | UCCUGCUACAGCCUGCAUAGUAUUUAGUUA | 0.976 ± 0.05 | 0.0598 ± 0.011
58 | UCCACCUACAGCUUGCAUAUUAUUUAGUUA | 1.01 ± 0.075 | 0.0312 ± 0.007
59 | UCCACCUUCAGCUUGCAUAGUAUUUAGUAA | 0.628 ± 0.038 | 0.0237 ± 0.0045
60 | UCCUGGAUGUCCUUGCAUAGUAUAUUGUUA | 0.00947 ± 0.0039 | 
61 | UCCUGGAUGUGCUUGCAUAGUAUUUAGAUA | 0.118 ± 0.023 | 0.0188 ± 0.0067
62 | UCCUCCUACAGCUUGCAAAGUUUUUAGUUA | 0.352 ± 0.029 | 0.0137 ± 0.0033
63 | UGGACCUACAGCUUGCAUAGUAUUAUAGUUA | 1.24 ± 0.062 | 0.052 ± 0.011
